CF NFkB inh: blocks PAF-induced NF-kB reporter in cystic fibrosis cells | KKLEB NF-kB-GFP reporter, GFP fluorescence overnight | actives 0.86% (n = 360,000) | inhibition, % at 5 µM | AID 588850;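 active means at least 50% inhibition at 5 µM, scaled per plate between neutral and stimulator controls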;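 further: PAF is a Pseudomonas aeruginosa culture filtrate used as stimulus; plate controls were PAF-stimulated DMSO wells for no effect and unstimulated DMSO wells for full effect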
HIF-2a inh: HIF-2a inhibition; 786-0 RCC cells HIF-2a reporter, luciferase luminescence, overnight; inhibition, % at 18.8 µM; actives 0.72% (n = 360,000); AID 624352;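 active means inhibition of the luminescence signal of 40% or more relative to plate controls, in a single-dose primary screen at 18.75 µM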
MITF TRPM1 inh: MITF TRPM1 promoter inhibition in SK-MEL-5 cells; SK-MEL-5 TRPM1 promoter luciferase, 24 h; inhibition, % at 12.5 µM; actives 0.83% (n = 330,000); AID 488899;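 active means mean inhibition across replicates of 60% or more, whatever share of single replicates reaches that level; inconclusive means some that reach 60%, reason not given; inactive means mean inhibition across replicates below 60%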
Peg3 prom inh-1: inhibitors of Peg3 promoter | HeLa PEG-Prom luciferase reporter, luminescence, overnight | inhibition, % at 20 µM | actives 1.7% (n = 360,000) | AID 588405;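 active means inhibition of at least 50% at 20 µM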
KKLEB tox: counter-screen for CF NF-kB inhibitors: cytotoxicity; activity change (cytotoxicity), % at 5 µM; actives 0.36% (n = 360,000); KKLEB CF airway cells viability, ATPlite luminescence, overnight; stronger effect = lower value; cells stimulated with P. aeruginosa culture filtrate;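 active means corrected activity change at or below -50% at 5 µM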
Shn3 inh set2: inhibitors of Schnurri-3 3'UTR reporter in osteoblasts. inhibition, % at 12.5 µM. Clone20 osteoblast Shn3 3'UTR firefly luciferase, 24 h. actives 0.52% (n = 360,000);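 active means mean inhibition of at least 75% with every replicate also reaching 75%; inconclusive means mean inhibition at least 75% but some replicate below; inactive means mean inhibition below 75%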;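 further: 0% = median of neutral control wells and 100% = pilot-screen positive control compound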
Peg3 prom inh-2: Peg3 promoter inhibition confirmation; shares compounds with Peg3 prom inh-1; HeLa PEG-Prom luciferase reporter, luminescence, overnight; inhibition, % at 20 µM; actives 84% (n = 1,300); AID 602417;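 active means at 20 µM dose, 40% or more inhibition averaged across four replicates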
Starred values were filed as active, the others as inactive; ? = inconclusive; . = no result shown. The list is not random: actives were taken first. Their share in the collection is about 2.7%.

SMILES	CF NFkB inh	HIF-2a inh	MITF TRPM1 inh	Peg3 prom inh-1	KKLEB tox	Shn3 inh set2	Peg3 prom inh-2
CCC(C)CN1C(=O)CSCC1(C)C(=O)Nc1ccc2c(c1)OCCO2 (stereo unspecified)	.	-10.9	.	.	.	.	.
Clc1ccccc1CNCc1ccc2c(c1)OCO2	-13.4	-118.4	.	-69.5	1.0	-7.7	.
Cc1nc(-c2ccc(F)cc2)c(CC(=O)N(C)CC(=O)Nc2ccc(Cl)c(C(F)(F)F)c2)s1	19.4	8.4	-3.2	57.8*	-25.7	14.6	56.3*
Cc1ccc(C(=O)c2no[n+]([O-])c2C(=O)c2ccc(C)cc2)cc1	99.5*	-40.0	79.1*	107.3*	-76.2*	20.4	99.8*
CC(C)NC(=O)NC(=O)COC(=O)c1c2c(nc3ccccc13)CCC2	17.5	15.6	22.9	92.3*	1.4	65.9	85.6*
C[C@@H]1CN([C@@H](C)CO)C(=O)CCCn2cc(nn2)CO[C@H]1CN(C)S(=O)(=O)c1cn(C)cn1	-5.5	6.2	.	7.3	-10.7	0.2	.
CSCCC(c1nc2ccccc2[nH]1)n1c(=O)c(-c2ccco2)nc2ccccc21 (stereo unspecified)	.	-0.6	.	.	.	.	.
COc1ccc(C(=O)O/N=C(\N)c2ccccn2)cc1	2.4	16.7	80.5*	98.8*	-6.8	61.6	91.9*
Cc1cc(C2=NNC(=NC3CC3)SC2)c(C)n1Cc1ccco1	22.2	80.2*	91.3*	86.0*	-11.5	38.4	89.6*
CCCCCCCCOC(=O)c1cc([N+](=O)[O-])c(Sc2ncnc3nc[nH]c23)c([N+](=O)[O-])c1	1.7	-53.3	42.9	82.7*	-8.7	98.7*	72.7*
O=C(Nc1ccc(-c2nc3ccccc3o2)cc1)c1ccc(N2CCOCC2)c([N+](=O)[O-])c1	51.8*	-82.0	29.7	50.6*	-51.1*	91.4*	48.3*
O=C(c1cc(-c2cccs2)nn1-c1ccccc1)N1CCN(S(=O)(=O)c2ccccc2)CC1	21.3	6.2	6.2	57.0*	-20.3	21.1	56.9*
CC(=O)OCCNc1cc(SCc2ccco2)c2nonc2c1[N+](=O)[O-]	28.5	8.5	15.3	52.1*	12.7	-21.6	68.8*
Cc1ccc(NCCN(C)C)c2c(=O)c3cc(O)ccc3sc12	-136.3	23.8	93.4*	105.9*	-23.9	41.7	100.2*
CCC(=O)OCC(=O)c1c(N)n(Cc2ccccc2)c(=O)n(C)c1=O	-3.8	2.5	6.2	5.7	-4.1	7.4	.
C(=Cc1c[nH]c2ccccc12)c1ccc2ccccc2n1	-60.4	18.3	18.9	72.1*	-23.7	30.0	-3.7
CC(C)CC(N)c1csc(NC(=O)Nc2ccccc2C(C)C)n1 (stereo unspecified)	9.2	9.2	.	71.8*	-7.5	7.8	84.1*
CS(=O)(=O)c1ccc(-c2sc3ccccc3c2C#CCCO)cc1	-4.2	-9.3	5.6	54.0*	3.0	-8.8	60.0*
Cc1ccc2sc(N(CCCN(C)C)C(=O)c3ccc(S(=O)(=O)N4CCc5ccccc5C4)cc3)nc2c1C	-14.9	26.7	64.6*	59.5*	-46.9	37.5	57.1*
Cc1ccc2sc(N(CCCN(C)C)C(=O)c3ccc(S(=O)(=O)N(C)Cc4ccccc4)cc3)nc2c1C	28.9	1.0	77.9*	65.5*	-33.1	-66.0	95.8*
O=C(NCCS(=O)(=O)NCc1ccccc1)c1ccc2c(c1)OCO2	21.4	6.7	-6.7	5.0	4.9	-3.0	.
Cc1noc(-c2ccccc2)c1NC(=O)Nc1ccc2nc([C@H]3C[C@H](O)[C@@H](CO)O3)[nH]c2c1	-9.8	4.5	.	-5.9	12.3	-2.0	.
CC(/C=C\c1ccccc1)=C/C(=O)O	7.1	7.0	2.8	7.9	0.9	-9.9	.
c1ccc(C2CC(c3ccccc3)n3c(nc4ccccc43)N2)cc1 (stereo unspecified)	-8.0	-8.0	-7.8	75.8*	-7.5	-7.9	5.9
CCc1ccc(CN2CCC(Oc3cc(C(=O)NC4CC4)ccc3OC)CC2)cc1	3.4	16.6	.	-7.6	-7.9	16.5	.

Bioassay records (PubChem BioAssay)
